Experimental data published in PubChem BioAssay (NCI).
About 79,000 compounds went through this panel and 15% of them were active in at least one assay; those are over-represented in the sample as a whole. Active and inactive are the calls of the source. Cut-off read from the data, not from the text of the source: active = growth inhibition above about 70%; inactive = the rest.

Key:
[1] = NCI Yeast Anticancer Drug Screen. Data for the rad52 strain (AID 147);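 note: 0% = growth of vehicle-treated control cultures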; details: S. cerevisiae rad52 mutant growth inhibition, hits give high values
How it was run: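 Genetically altered yeast (DNA damage repair defect) treated with compound; inhibition calculated relative to vehicle.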

[2] = NCI Yeast Anticancer Drug Screen. Data for the rad50EPP+ strain (AID 151);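 note: 0% = growth of vehicle-treated control cultures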; details: S. cerevisiae rad50 mutant strain, hits give high values
How it was run: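 Strain rad50EPP+; compound exposure; % growth inhibition vs vehicle.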

[3] = NCI Yeast Anticancer Drug Screen. Data for the mgt1 strain (AID 153); details: S. cerevisiae mgt1 mutant growth inhibition, hits give high values
How it was run: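 Read-out: yeast growth inhibition vs vehicle control. Strain mgt1, drawn from a panel altered in DNA damage repair or cell cycle control.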

[4] = NCI Yeast Anticancer Drug Screen. Data for the rad50 strain (AID 155);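 note: 0% = growth of vehicle-only cultures of the same strain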; details: S. cerevisiae rad50 strain growth inhibition, hits give high values
How it was run: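 Growth of the mutant yeast was measured after compound exposure and referenced to vehicle-treated cultures.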

[5] = NCI Yeast Anticancer Drug Screen. Data for the mec2-1 strain (AID 157); details: S. cerevisiae mec2-1 strain, hits give high values
How it was run: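 Cells of the genetically defined mec2-1 yeast strain are incubated with test compound. Inhibition of growth is calculated against vehicle-treated controls.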

[6] = NCI Yeast Anticancer Drug Screen. Data for the rad14 strain (AID 159);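 note: 0% = growth of vehicle-treated control cultures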; details: S. cerevisiae rad14 strain growth inhibition, hits give high values
How it was run: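 Here, inhibition of yeast growth was measured after compound exposure, using a strain with a genetic defect in DNA damage repair and vehicle-treated cultures as the reference.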

[7] = NCI Yeast Anticancer Drug Screen. Data for the sgs1 mgt1 strain (AID 161);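 note: 0% = growth of cultures given vehicle only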; details: S. cerevisiae sgs1 mgt1 strain, hits give high values
How it was run: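 Mutant yeast exposed to compound; growth scored against vehicle-only wells.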

[8] = NCI Yeast Anticancer Drug Screen. Data for the CLN2oe strain (AID 163);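 note: 0% = growth of vehicle-only control cultures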; details: S. cerevisiae CLN2oe strain, hits give high values
How it was run: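 Strain altered in cell-cycle control, incubated with compound; growth compared to solvent-treated controls.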

[9] = NCI Yeast Anticancer Drug Screen. Data for the cln2 rad14 strain (AID 165);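 note: 0% = growth equal to vehicle treated cultures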; details: S. cerevisiae cln2 rad14 strain, hits give high values
How it was run: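 The screen exposed genetically defined yeast (cln2 rad14) to test compounds and scored growth inhibition relative to vehicle-treated controls.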

[10] = NCI Yeast Anticancer Drug Screen. Data for the bub3 strain (AID 167); details: S. cerevisiae bub3 mutant strain, hits give high values
How it was run: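 Whole-cell yeast assay. The mutant strain was incubated with compounds, and growth inhibition was determined by comparison with vehicle-treated cells.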

[11] = NCI Yeast Anticancer Drug Screen. Data for the wt2 strain (AID 169);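 note: 0% = growth of vehicle-treated yeast cultures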; details: S. cerevisiae wt2 strain growth inhibition, hits give high values
How it was run: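 Steps: yeast strain treated with compound; growth recorded; inhibition calculated relative to cultures given vehicle alone.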

[12] = NCI Yeast Anticancer Drug Screen. Data for the mlh1 strain (AID 171);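 note: 0% = growth of vehicle-treated control cultures of the same strain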; details: S. cerevisiae mlh1 strain growth inhibition, hits give high values
How it was run: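 Yeast screen: mutant strain plus compound, growth scored against vehicle control wells.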

[13] = NCI Yeast Anticancer Drug Screen. Data for the sgs1 strain (AID 173);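 note: 0% = growth of vehicle-only control cultures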; details: S. cerevisiae sgs1 mutant, hits give high values
How it was run: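 Inhibition of yeast growth served as the measure. The mutant strain was treated with each compound, and growth was normalised to cultures receiving vehicle alone.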

[14] = NCI Yeast Anticancer Drug Screen. Data for the mlh1 rad18 strain (AID 175); details: S. cerevisiae mlh1 rad18 strain growth inhibition, hits give high values
How it was run: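 Compound-treated yeast growth, normalised to vehicle controls. Strain bears defined DNA repair mutations.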

[15] = NCI Yeast Anticancer Drug Screen. Data for the rad18 strain (AID 177); details: S. cerevisiae rad18 mutant growth inhibition, hits give high values
How it was run: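 Inhibition values reflect reduced yeast growth compared with vehicle-treated controls, using a strain engineered with a DNA damage repair defect.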

[16] = NCI Yeast Anticancer Drug Screen. Data for the wt1 strain (AID 149);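 note: 0% = growth of vehicle-treated wt1 cultures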; details: S. cerevisiae wt1 strain (SPY 50644) growth inhibition, hits give high values
How it was run: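 Measured: growth of wt1 yeast under compound versus vehicle treatment, reported as inhibition.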

[17] = at 5.0 µM (retest, dose inferred, filed as 0.5)
[18] = at 50.0 µM (retest, dose inferred, filed as 5.0)

Measured: growth inhibition

NCc1c(O)ccc2ccccc12
active: [1]; at 100.0 µM 99% | [2]; at 100.0 µM 88% | [3]; at 33.0 µM 98% | [3]; at 100.0 µM 99% | [4]; at 33.0 µM 92% | [4]; [18] 83% | [4]; at 50.0 µM 89.2% | [4]; at 100.0 µM 98% | [5]; at 100.0 µM 99% | [6]; at 33.0 µM 99% | [6]; at 100.0 µM 99% | [7]; [18] 74% | [7]; at 50.0 µM 85.9% | [8]; at 100.0 µM 98% | [10]; at 33.0 µM 79% | [10]; at 50.0 µM 93.7% | [10]; at 100.0 µM 98% | [11]; at 11.0 µM 70% | [11]; at 33.0 µM 99% | [11]; at 100.0 µM 99% | [12]; at 33.0 µM 96% | [12]; at 100.0 µM 98% | [13]; at 33.0 µM 99% | [13]; at 100.0 µM 99% | [14]; [18] 83% | [14]; at 50.0 µM 94% | [15]; at 33.0 µM 87% | [15]; at 100.0 µM 99%
inactive: [1]; at 1.2 µM -17% | [1]; at 3.7 µM -11% | [1]; at 11.0 µM -1% | [1]; at 33.0 µM 64% | [2]; at 1.2 µM -5% | [2]; at 3.7 µM -18% | [2]; at 11.0 µM 10% | [2]; at 33.0 µM 52% | [3]; at 1.2 µM -2% | [3]; at 3.7 µM -7% | [3]; at 11.0 µM 3% | [4]; at 1.2 µM -11% | [4]; at 3.7 µM -10% | [4]; [17] -150% | [4]; at 11.0 µM 2% | [5]; at 1.2 µM -3% | [5]; at 3.7 µM -1% | [5]; [17] -46% | [5]; at 11.0 µM 4% | [5]; at 33.0 µM 25% | [5]; [18] -15% | [5]; at 50.0 µM 47.5% | [6]; at 1.2 µM -3% | [6]; at 3.7 µM 5% | [6]; at 11.0 µM 49% | [7]; [17] -60% | [8]; at 1.2 µM -6% | [8]; at 3.7 µM -4% | [8]; at 11.0 µM -1% | [8]; at 33.0 µM 18% | [9]; [17] -53% | [9]; [18] -25% | [9]; at 50.0 µM 17.2% | [10]; at 1.2 µM -7% | [10]; at 3.7 µM -4% | [10]; [17] -71% | [10]; at 11.0 µM 0% | [10]; [18] 60% | [11]; at 1.2 µM 6% | [11]; at 3.7 µM 9% | [12]; at 1.2 µM -10% | [12]; at 3.7 µM -4% | [12]; at 11.0 µM 4% | [13]; at 1.2 µM -10% | [13]; at 3.7 µM -5% | [13]; at 11.0 µM 37% | [14]; [17] -138% | [15]; at 1.2 µM -6% | [15]; at 3.7 µM -6% | [15]; at 11.0 µM 7%

S=P(N1CC1)(N1CC1)N1CC1
active: [15]; at 100.0 µM 78%
inactive: [1]; at 1.2 µM -1% | [1]; at 3.7 µM 2% | [1]; at 11.0 µM 3% | [1]; at 33.0 µM 4% | [1]; at 100.0 µM 16% | [2]; at 1.2 µM -4% | [2]; at 3.7 µM -5% | [2]; at 11.0 µM -4% | [2]; at 33.0 µM 7% | [2]; at 100.0 µM 34% | [3]; at 1.2 µM -5% | [3]; at 3.7 µM -2% | [3]; at 11.0 µM -1% | [3]; at 33.0 µM -1% | [3]; at 100.0 µM -1% | [4]; at 1.2 µM -3% | [4]; at 3.7 µM 0% | [4]; at 11.0 µM 4% | [4]; at 33.0 µM 6% | [4]; at 50.0 µM 28.6% | [4]; at 100.0 µM 23% | [5]; at 1.2 µM -5% | [5]; at 3.7 µM -3% | [5]; at 11.0 µM -1% | [5]; at 33.0 µM -2% | [5]; at 50.0 µM -0.7% | [5]; at 100.0 µM 5% | [6]; at 1.2 µM 0% | [6]; at 3.7 µM 3% | [6]; at 11.0 µM 5% | [6]; at 33.0 µM 9% | [6]; at 100.0 µM 20% | [7]; at 50.0 µM 30.1% | [8]; at 1.2 µM -4% | [8]; at 3.7 µM 0% | [8]; at 11.0 µM -6% | [8]; at 33.0 µM -10% | [8]; at 100.0 µM -3% | [9]; at 50.0 µM 6.4% | [10]; at 1.2 µM -3% | [10]; at 3.7 µM -2% | [10]; at 11.0 µM 0% | [10]; at 33.0 µM -6% | [10]; at 50.0 µM 13.8% | [10]; at 100.0 µM -11% | [11]; at 1.2 µM -1% | [11]; at 3.7 µM -2% | [11]; at 11.0 µM -2% | [11]; at 33.0 µM -17% | [11]; at 100.0 µM 2% | [12]; at 1.2 µM 0% | [12]; at 3.7 µM -1% | [12]; at 11.0 µM -2% | [12]; at 33.0 µM 1% | [12]; at 100.0 µM 7% | [14]; at 50.0 µM -2.75% | [15]; at 1.2 µM -3% | [15]; at 3.7 µM -1% | [15]; at 11.0 µM 6% | [15]; at 33.0 µM 24%

O=C(Nc1cccc(C(F)(F)F)c1)Oc1ccc(Cl)cc1C(=O)c1ccccc1
active: [1]; at 11.0 µM 80% | [1]; at 100.0 µM 98% | [16]; at 11.0 µM 76% | [16]; at 33.0 µM 80% | [16]; at 100.0 µM 97% | [4]; [17] 99% | [4]; at 11.0 µM 90% | [4]; at 33.0 µM 82% | [4]; [18] 97% | [4]; at 50.0 µM 90.4% | [4]; at 100.0 µM 98% | [5]; [17] 100% | [5]; at 11.0 µM 88% | [5]; at 33.0 µM 97% | [5]; [18] 89% | [5]; at 50.0 µM 92.9% | [5]; at 100.0 µM 97% | [6]; at 100.0 µM 97% | [7]; [18] 98% | [7]; at 50.0 µM 92.9% | [8]; at 11.0 µM 74% | [8]; at 33.0 µM 85% | [8]; at 100.0 µM 97% | [9]; [18] 98% | [9]; at 50.0 µM 93% | [10]; at 11.0 µM 83% | [10]; at 33.0 µM 91% | [10]; [18] 96% | [10]; at 50.0 µM 91% | [10]; at 100.0 µM 97% | [11]; at 11.0 µM 91% | [11]; at 33.0 µM 77% | [11]; at 100.0 µM 98% | [12]; at 11.0 µM 88% | [12]; at 33.0 µM 70% | [12]; at 100.0 µM 97% | [13]; at 11.0 µM 82% | [13]; at 33.0 µM 91% | [13]; at 100.0 µM 97% | [14]; [17] 100% | [14]; [18] 93% | [14]; at 50.0 µM 91.2% | [15]; at 11.0 µM 91% | [15]; at 33.0 µM 86% | [15]; at 100.0 µM 98%
inactive: [1]; at 1.2 µM 15% | [1]; at 3.7 µM 17% | [1]; at 33.0 µM 69% | [16]; at 1.2 µM 18% | [16]; at 3.7 µM 13% | [4]; at 1.2 µM 22% | [4]; at 3.7 µM 17% | [5]; at 1.2 µM 19% | [5]; at 3.7 µM 42% | [6]; at 1.2 µM -3% | [6]; at 3.7 µM -2% | [6]; at 11.0 µM 51% | [6]; at 33.0 µM 64% | [7]; [17] -34% | [8]; at 1.2 µM 24% | [8]; at 3.7 µM 15% | [9]; [17] 31% | [10]; at 1.2 µM 10% | [10]; at 3.7 µM 24% | [10]; [17] 15% | [11]; at 1.2 µM 15% | [11]; at 3.7 µM 6% | [12]; at 1.2 µM 9% | [12]; at 3.7 µM 8% | [13]; at 1.2 µM 24% | [13]; at 3.7 µM 30% | [15]; at 1.2 µM 6% | [15]; at 3.7 µM 21%
